Results published in PMC5540273 (PLoS ONE, 2017).
Where “and” joins values, the source holds several entries; their conditions need not be identical. Equal entries are not always repeated. Where two headings read alike, the source gives them in different places.

How the values were obtained:
TIE1 = conditions: concentration: 1 μM, replicates: in singlicate; n = 1
TIE2 = system: T1, TIE2; conditions: concentration: 1 μM, replicates: in singlicate, n = 1
T1 construct: gene TEK

TLK1 = conditions: concentration: 1 μM, replicates: in singlicate, n = 1
TLK2 = conditions: concentration: 1 μM, replicates: in singlicate, n = 1
TNIK = conditions: concentration: 1 μM, replicates: in singlicate, n = 1
TNK1 = conditions: concentration: 1 μM, replicates: in singlicate, n = 1
TNK2 = conditions: concentration: 1 μM, replicates: in singlicate; n = 1
TNNI3K = conditions: concentration: 1 μM, replicates: in singlicate, n = 1
TRKA = system: T2, TRKA; conditions: concentration: 1 μM, replicates: in singlicate, n = 1
T2 construct: gene NTRK1

TRKB = conditions: concentration: 1 μM, replicates: in singlicate, n = 1
TRKC = system: T3, TRKC; conditions: concentration: 1 μM, replicates: in singlicate, n = 1
T3 construct: gene NTRK3

TRPM6 = conditions: concentration: 1 μM, replicates: in singlicate, n = 1
TSSK1B = conditions: concentration: 1 μM, replicates: in singlicate; n = 1
TSSK3 = conditions: concentration: 1 μM, replicates: in singlicate, n = 1
TTK = conditions: concentration: 1 μM, replicates: in singlicate, n = 1
TXK = conditions: concentration: 1 μM, replicates: in singlicate; n = 1
[1] = system: TYK2(JH1domain-catalytic); conditions: concentration: 1 μM, replicates: in singlicate, n = 1
[2] = system: TYK2(JH2domain-pseudokinase); conditions: concentration: 1 μM, replicates: in singlicate, n = 1
TYRO3 = conditions: concentration: 1 μM, replicates: in singlicate; n = 1
ULK1 = conditions: concentration: 1 μM, replicates: in singlicate, n = 1
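Further: KINOMEscan kinase panel screen.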

## COc1ccc(-c2oc3ncnc(N)c3c2-c2ccc(OC)cc2)cc1 [SB-589132]
TIE1
  %Inh: 1%
TIE2
  %Inh: 9%
TLK1
  %Inh: 0%
TLK2
  %Inh: 0%
TNIK
  %Inh: 0%
TNK1
  %Inh: 45%
TNK2
  %Inh: 44%
TNNI3K
  %Inh: 50%
TRKA
  %Inh: 52%
TRKB
  %Inh: 74%
TRKC
  %Inh: 71%
TRPM6
  %Inh: 0%
TSSK1B
  %Inh: 19%
TSSK3
  %Inh: 22%
TTK
  %Inh: 31%
TXK
  %Inh: 11%
[1]
  %Inh: 53%
[2]
  %Inh: 98.9%
TYRO3
  %Inh: 0%
ULK1
  %Inh: 9%

## Cn1ccc2ncnc(Nc3ccc(Oc4cccc(Cl)c4)c(Cl)c3)c21
TIE1
  %Inh: 0%
TIE2
  %Inh: 26%
TLK1
  %Inh: 22%
TLK2
  %Inh: 9%
TNIK
  %Inh: 17%
TNK1
  %Inh: 0%
TNK2
  %Inh: 0%
TNNI3K
  %Inh: 11%
TRKA
  %Inh: 0%
TRKB
  %Inh: 0%
TRKC
  %Inh: 11%
TRPM6
  %Inh: 0%
TSSK1B
  %Inh: 0%
TSSK3
  %Inh: 2%
TTK
  %Inh: 16%
TXK
  %Inh: 25%
[1]
  %Inh: 18%
[2]
  %Inh: 4%
TYRO3
  %Inh: 4%
ULK1
  %Inh: 10%

## Fc1cccc(COc2ccc(Nc3ncnc4cc[nH]c34)cc2Cl)c1
TIE1
  %Inh: 0%
TIE2
  %Inh: 5%
TLK1
  %Inh: 25%
TLK2
  %Inh: 12%
TNIK
  %Inh: 11%
TNK1
  %Inh: 0%
TNK2
  %Inh: 27%
TNNI3K
  %Inh: 5%
TRKA
  %Inh: 2%
TRKB
  %Inh: 17%
TRKC
  %Inh: 0%
TRPM6
  %Inh: 0%
TSSK1B
  %Inh: 0%
TSSK3
  %Inh: 0%
TTK
  %Inh: 4%
TXK
  %Inh: 0%
[1]
  %Inh: 19%
[2]
  %Inh: 28%
TYRO3
  %Inh: 19%
ULK1
  %Inh: 24%

## N#Cc1ccc(Oc2ccc(Nc3ncnc4cc[nH]c34)cc2Cl)cc1
TIE1
  %Inh: 0%
TIE2
  %Inh: 20%
TLK1
  %Inh: 22%
TLK2
  %Inh: 0%
TNIK
  %Inh: 9%
TNK1
  %Inh: 0%
TNK2
  %Inh: 2%
TNNI3K
  %Inh: 26%
TRKA
  %Inh: 17%
TRKB
  %Inh: 0%
TRKC
  %Inh: 21%
TRPM6
  %Inh: 0%
TSSK1B
  %Inh: 0%
TSSK3
  %Inh: 0%
TTK
  %Inh: 16%
TXK
  %Inh: 2%
[1]
  %Inh: 12%
[2]
  %Inh: 11%
TYRO3
  %Inh: 0%
ULK1
  %Inh: 14%

## FC(F)(F)c1cc(Nc2nccc(-c3c(-c4ccc(Cl)cc4)nn4ncccc34)n2)ccc1Cl [GW829351]
TIE1
  %Inh: 0%
TIE2
  %Inh: 0%
TLK1
  %Inh: 0%
TLK2
  %Inh: 0%
TNIK
  %Inh: 12%
TNK1
  %Inh: 21%
TNK2
  %Inh: 0%
TNNI3K
  %Inh: 0%
TRKA
  %Inh: 0%
TRKB
  %Inh: 0%
TRKC
  %Inh: 0%
TRPM6
  %Inh: 0%
TSSK1B
  %Inh: 0%
TSSK3
  %Inh: 0%
TTK
  %Inh: 0%
TXK
  %Inh: 0%
[1]
  %Inh: 6%
[2]
  %Inh: 0%
TYRO3
  %Inh: 0%
ULK1
  %Inh: 0%

## CC(C)(C)c1ccc(-n2cnc3c(N)ncnc32)cc1 [SKF-97263]
TIE1
  %Inh: 14%
TIE2
  %Inh: 0%
TLK1
  %Inh: 0%
TLK2
  %Inh: 0%
TNIK
  %Inh: 0%
TNK1
  %Inh: 5%
TNK2
  %Inh: 10%
TNNI3K
  %Inh: 12%
TRKA
  %Inh: 18%
TRKB
  %Inh: 0%
TRKC
  %Inh: 0%
TRPM6
  %Inh: 34%
TSSK1B
  %Inh: 16%
TSSK3
  %Inh: 13%
TTK
  %Inh: 15%
TXK
  %Inh: 16%
[1]
  %Inh: 6%
[2]
  %Inh: 41%
TYRO3
  %Inh: 0%
ULK1
  %Inh: 24%

## Cc1ccc(O)cc1Nc1cc(C(F)(F)F)nc2ccc(-c3ccncc3)cc12 [GW630823]
TIE1
  %Inh: 0%
TIE2
  %Inh: 3%
TLK1
  %Inh: 21%
TLK2
  %Inh: 0%
TNIK
  %Inh: 1%
TNK1
  %Inh: 0%
TNK2
  %Inh: 17%
TNNI3K
  %Inh: 14%
TRKA
  %Inh: 0%
TRKB
  %Inh: 0%
TRKC
  %Inh: 0%
TRPM6
  %Inh: 0%
TSSK1B
  %Inh: 0%
TSSK3
  %Inh: 0%
TTK
  %Inh: 3%
TXK
  %Inh: 10%
[1]
  %Inh: 0%
[2]
  %Inh: 0%
TYRO3
  %Inh: 36%
ULK1
  %Inh: 0%

## CCCc1ccc(S(=O)(=O)NC2CCN(c3ccnc(Nc4ccc(OC)cc4)n3)C2)cc1 (stereo not shown) [GSK1379737]
TIE1
  %Inh: 34%
TIE2
  %Inh: 0%
TLK1
  %Inh: 0%
TLK2
  %Inh: 0%
TNIK
  %Inh: 0%
TNK1
  %Inh: 0%
TNK2
  %Inh: 11%
TNNI3K
  %Inh: 6%
TRKA
  %Inh: 0%
TRKB
  %Inh: 23%
TRKC
  %Inh: 36%
TRPM6
  %Inh: 0%
TSSK1B
  %Inh: 0%
TSSK3
  %Inh: 5%
TTK
  %Inh: 0%
TXK
  %Inh: 6%
[1]
  %Inh: 53%
[2]
  %Inh: 46%
TYRO3
  %Inh: 0%
ULK1
  %Inh: 99.6%

## CCn1c(-c2ccncc2)nc2cnccc21 [SB-735216]
TIE1
  %Inh: 0%
TIE2
  %Inh: 12%
TLK1
  %Inh: 0%
TLK2
  %Inh: 0%
TNIK
  %Inh: 0%
TNK1
  %Inh: 1%
TNK2
  %Inh: 13%
TNNI3K
  %Inh: 0%
TRKA
  %Inh: 27%
TRKB
  %Inh: 41%
TRKC
  %Inh: 36%
TRPM6
  %Inh: 22%
TSSK1B
  %Inh: 8%
TSSK3
  %Inh: 0%
TTK
  %Inh: 0%
TXK
  %Inh: 21%
[1]
  %Inh: 0%
[2]
  %Inh: 0%
TYRO3
  %Inh: 26%
ULK1
  %Inh: 17%

## C[C@@H]1CCN(C(=O)CO)C[C@@H]1N(C)c1ncnc2[nH]ccc12
TIE1
  %Inh: 3%
TIE2
  %Inh: 2%
TLK1
  %Inh: 0%
TLK2
  %Inh: 0%
TNIK
  %Inh: 6%
TNK1
  %Inh: 62%
TNK2
  %Inh: 0%
TNNI3K
  %Inh: 0%
TRKA
  %Inh: 15%
TRKB
  %Inh: 10%
TRKC
  %Inh: 0%
TRPM6
  %Inh: 0%
TSSK1B
  %Inh: 0%
TSSK3
  %Inh: 0%
TTK
  %Inh: 0%
TXK
  %Inh: 7%
[1]
  %Inh: 90.6%
[2]
  %Inh: 0%
TYRO3
  %Inh: 0%
ULK1
  %Inh: 0%

## COc1ccc(-c2nc3n(c2-c2ccncc2)CCC3)cc1 [SKF-104493]
TIE1
  %Inh: 0%
TIE2; 1 µM
  %Inh: 0% and 2%
TLK1; 1 µM
  %Inh: 7% and 0%
TLK2; 1 µM
  %Inh: 0% and 24%
TNIK; 1 µM
  %Inh: 0% and 11%
TNK1; 1 µM
  %Inh: 6% and 0%
TNK2
  %Inh: 0%
TNNI3K; 1 µM
  %Inh: 25% and 6%
TRKA; 1 µM
  %Inh: 0% and 32%
TRKB; 1 µM
  %Inh: 13% and 0%
TRKC; 1 µM
  %Inh: 25% and 5%
TRPM6; 1 µM
  %Inh: 0% and 3%
TSSK1B
  %Inh: 0%
TSSK3; 1 µM
  %Inh: 21% and 8%
TTK; 1 µM
  %Inh: 30% and 0%
TXK
  %Inh: 0%
[1]; 1 µM
  %Inh: 7% and 0%
[2]; 1 µM
  %Inh: 9% and 1%
TYRO3
  %Inh: 0%
ULK1; 1 µM
  %Inh: 7% and 0%
